These results are taken from PubChem BioAssay (NCATS).

Inconclusive results are not listed. A number with no mark means an inactive call. Calls of active or inactive are those of the source. Calls come from the whole dose curve; as a rule, active = well fitted curve in the direction sought with a large enough effect; inconclusive = small, poorly fitted or top-dose-only effect, or another doubt; inactive = no such curve, though single readings can be large; an effect the other way counts as inactive or inconclusive.

Test [1] has as its target Rap guanine nucleotide exchange factor 3 (Homo sapiens) (UniProt O95398). The test can be described thus: Confirmatory qHTS for antagonist of cAMP-regulated guanine nucleotide exchange factor 3 (EPAC1) (AID 1645880). Note: nearly all actives have a fitted effect of over 55% in size. Note: potency is the fitted concentration of half-maximal effect. The method, boiled down: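 Nucleotide exchange uses 100 nM EPAC1, 250 nM RAP1B-BODIPY-GDP and 50 uM GDP, with compounds in a concentration-titration series. After 5 min at room temperature, fluorescence (480 nm ex/540 nm em) is read every 5 min for 30 min. Data are normalized to control ATA and DMSO.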
A general note: Quantitative high-throughput screening tests each substance at several concentrations.

Test [2] has the same target. The test can be described thus: Confirmatory qHTS for agonist of cAMP-regulated guanine nucleotide exchange factor 3 (EPAC1) (AID 1645881).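 For activation: EPAC1 catalysed release of BODIPY-GDP from Rap1B seen as fluorescence loss; 100% = effect of cAMP agonist control.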 Note: nearly all actives have a fitted effect of over 75% in size. Note: potency is the fitted concentration of half-maximal effect.
Test [3] has as its target Rap guanine nucleotide exchange factor 4 (Homo sapiens) (UniProt Q8WZA2). The test can be described thus: Confirmatory qHTS for agonist of cAMP-regulated guanine nucleotide exchange factor 4 (EPAC2) (AID 1645884). For activation: % is set by controls: 0 for no effect and ±100 for the full control effect.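 Note: nucleotide exchange releases bodipy-GDP from Rap1 and this lowers its fluorescence; nearly all actives have a fitted effect of over 65% in size.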 Note: potency is the fitted concentration of half-maximal effect.
Test [4] shares this target. Briefly: Confirmatory qHTS for antagonist of cAMP-regulated guanine nucleotide exchange factor 4 (EPAC2) (AID 1645885). For activity change, negative = inhibition: % is set by controls: 0 for no effect and ±100 for the full control effect. Note: nearly all actives have a fitted effect of over 25% in size. Note: potency is the fitted concentration of half-maximal effect.
Test [5] deals with Rap guanine nucleotide exchange factor 3 (Homo sapiens) (UniProt O95398). Briefly: Counterscreen qHTS for antagonist of cAMP-regulated guanine nucleotide exchange factor 3 (EPAC1) (AID 1645888).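 Note: fluorescence loss as bound BODIPY-GDP is released from Rap1B; % of control where 0% means no effect.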 The procedure, abridged:
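Rap1B-BODIPY-GDP 250 nM + GDP 50 uM; cpds 7-pt, final 9.74 nM–152 uM (activator mode) or from 7.32 nM upwards (inhibitor mode); RT; FI 480/540 nm at 5 and 30 min, then ± cAMP, reread.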
(A counterscreen serves to expose hits that act by an unwanted route or on another target.)

Rap guanine nucleotide exchange factor 3 (Homo sapiens), sequence (O95398 whole entry, looked up): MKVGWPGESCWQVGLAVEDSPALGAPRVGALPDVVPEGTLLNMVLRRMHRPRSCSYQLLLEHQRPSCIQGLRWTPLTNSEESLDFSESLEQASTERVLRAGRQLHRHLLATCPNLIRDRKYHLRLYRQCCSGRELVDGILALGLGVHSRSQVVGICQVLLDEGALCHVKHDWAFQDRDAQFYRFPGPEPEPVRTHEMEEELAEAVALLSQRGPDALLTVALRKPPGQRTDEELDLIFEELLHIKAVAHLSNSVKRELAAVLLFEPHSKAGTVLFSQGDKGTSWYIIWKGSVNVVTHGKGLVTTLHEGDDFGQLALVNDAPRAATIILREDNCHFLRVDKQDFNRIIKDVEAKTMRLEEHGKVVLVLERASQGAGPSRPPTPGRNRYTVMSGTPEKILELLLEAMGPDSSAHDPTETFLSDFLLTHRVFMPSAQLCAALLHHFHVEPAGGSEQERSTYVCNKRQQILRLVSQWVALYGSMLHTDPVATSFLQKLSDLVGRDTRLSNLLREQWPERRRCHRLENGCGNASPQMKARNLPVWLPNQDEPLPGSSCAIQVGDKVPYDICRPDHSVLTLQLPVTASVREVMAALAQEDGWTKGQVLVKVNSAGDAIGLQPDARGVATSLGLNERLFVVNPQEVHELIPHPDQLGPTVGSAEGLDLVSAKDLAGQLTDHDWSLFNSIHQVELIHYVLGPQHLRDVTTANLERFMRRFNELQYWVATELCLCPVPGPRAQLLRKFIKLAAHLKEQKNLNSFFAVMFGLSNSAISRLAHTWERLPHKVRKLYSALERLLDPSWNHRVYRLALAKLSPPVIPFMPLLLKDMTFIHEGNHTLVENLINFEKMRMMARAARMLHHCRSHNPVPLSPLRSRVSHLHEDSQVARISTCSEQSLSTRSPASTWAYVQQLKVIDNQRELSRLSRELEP
Rap guanine nucleotide exchange factor 4 (Homo sapiens), sequence (Q8WZA2 whole entry, looked up): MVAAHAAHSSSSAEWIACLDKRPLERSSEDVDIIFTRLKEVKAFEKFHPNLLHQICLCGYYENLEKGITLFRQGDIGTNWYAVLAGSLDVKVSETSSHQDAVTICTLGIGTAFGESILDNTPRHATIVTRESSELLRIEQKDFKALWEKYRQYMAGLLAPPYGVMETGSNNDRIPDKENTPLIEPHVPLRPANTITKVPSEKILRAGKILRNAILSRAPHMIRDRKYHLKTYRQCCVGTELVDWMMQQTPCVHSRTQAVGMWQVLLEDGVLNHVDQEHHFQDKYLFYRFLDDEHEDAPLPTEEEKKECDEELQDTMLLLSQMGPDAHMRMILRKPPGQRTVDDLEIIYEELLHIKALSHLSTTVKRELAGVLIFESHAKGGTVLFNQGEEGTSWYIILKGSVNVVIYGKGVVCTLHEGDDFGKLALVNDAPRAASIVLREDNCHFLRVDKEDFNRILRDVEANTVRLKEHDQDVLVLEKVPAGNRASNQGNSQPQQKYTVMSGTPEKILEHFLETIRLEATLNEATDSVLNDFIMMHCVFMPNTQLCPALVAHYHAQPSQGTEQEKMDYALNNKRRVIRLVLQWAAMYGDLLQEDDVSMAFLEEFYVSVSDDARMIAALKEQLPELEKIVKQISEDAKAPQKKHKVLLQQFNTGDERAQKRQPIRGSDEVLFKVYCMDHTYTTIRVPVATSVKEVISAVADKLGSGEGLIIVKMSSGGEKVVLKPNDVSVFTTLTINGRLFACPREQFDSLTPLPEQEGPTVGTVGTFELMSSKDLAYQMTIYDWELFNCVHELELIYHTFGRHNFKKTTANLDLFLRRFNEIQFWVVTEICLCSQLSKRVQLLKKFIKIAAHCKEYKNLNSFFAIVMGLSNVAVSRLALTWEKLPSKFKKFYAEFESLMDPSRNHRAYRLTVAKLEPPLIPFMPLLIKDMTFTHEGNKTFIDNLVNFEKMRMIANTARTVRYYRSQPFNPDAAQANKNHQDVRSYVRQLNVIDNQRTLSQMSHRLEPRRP

In the case of `N#CC(=Cc1ccc(-c2ccccc2)cc1)C(=O)c1ccccc1`, the Potency in test [1] was 39.8 µM (active). The Potency entry in test [2] and in test [4] was “inactive” each time. For the same compound, in test [3], the activation was 0.543% [at 17.1 µM, percent relative to cAMP agonist control]. Besides, in test [5], the activity change, negative = inhibition is -16.6% [at 30.8 µM].
On to `O=C1CC(c2ccccc2)=C(c2ccccc2)C1`, for which the Potency result in test [1], in test [2] and in test [4] was “inactive” in each case. For the same compound, the activation in test [3] is -2.19% [at 17.1 µM, percent relative to cAMP agonist control]. Moreover, the activity change, negative = inhibition in test [5] is 8.98% [at 30.8 µM].
Take `O=C1C=CC(=O)c2c(O)c(N3CCN(CCOCCO)CC3)c(Br)c(O)c21`: in test [1], the Potency was 9.53 µM (active). For the same compound, the Potency entry in test [2], in test [3], in test [4] and in test [5] was “inactive” each time.
In the case of `Cc1c(C(=O)NCCO)sc2nc3n(c(=O)c12)CCC3`, the Potency result in test [1], in test [2], in test [3], in test [4] and in test [5] was “inactive” each time.
As to `NC(=O)c1cc2ccc(O)cc2oc1=NCc1ccccc1`, the Potency entry in test [1], in test [4] and in test [5] was “inactive” in each case. The Potency in test [2] and in test [3] was 112 µM (active) each time.
For `CN1CCN(C(CNC(=O)c2ccc(Br)o2)c2ccc(F)cc2)CC1` (stereo not given), the Potency entry in test [1] and in test [2] was “inactive” each time. The activation in test [3] was 4.5% [at 17.1 µM, percent relative to cAMP agonist control]. For the same compound, the Potency in test [4] was 1.69 µM (active). Further, the activity change, negative = inhibition in test [5] is -2.27% [at 30.8 µM].
On to `COC(=O)c1cc2oc(C)cc2n1Cc1c(C)cc(C)cc1C`, for which the Potency entry in test [1], in test [2], in test [3], in test [4] and in test [5] was “inactive” in each case.
Regarding `COCCCN1C(=O)C(CC(=O)NCc2cccc3ccccc23)CC(C(=O)N2CCCCCC2)=C1C` (stereo not given), the Potency entry in test [1], in test [2], in test [3], in test [4] and in test [5] was “inactive” in each case.
On to `CCCCCn1c(C)c2c(OCC)cccc(=O)c2c1C`, for which the Potency entry in test [1], in test [2] and in test [4] was “inactive” throughout. Moreover, in test [3], the activation was 7.02% [at 17.1 µM, percent relative to cAMP agonist control]. Moreover, the activity change, negative = inhibition in test [5] is 23.1% [at 30.8 µM].
Regarding `O=c1nc2s/c(=C\c3ccc(-c4ccccc4[N+](=O)[O-])o3)c(=O)n2nc1-c1ccccc1`, in test [1], the Potency is 12 µM (active). The Potency entry in test [2], in test [3], in test [4] and in test [5] was “inactive” each time.
For the compound `Cc1ccc(S(=O)(=O)N2CCCCC2c2cccnc2)c(C)c1C` (stereo not given), the Potency result in test [1], in test [2] and in test [4] was “inactive” throughout. Moreover, the activation in test [3] is 14.9% [at 17.1 µM, percent relative to cAMP agonist control]. The activity change, negative = inhibition in test [5] is 2.73% [at 30.8 µM].
Regarding `COc1ccc(C(Sc2ccccc2)c2ccccc2)cc1OC` (stereo not given), the Potency result in test [1], in test [2], in test [3] and in test [5] was “inactive” each time. Besides, in test [4], the Potency was 21.3 µM (active).
Regarding `COc1cc2c(cc1OC)C(c1ccccc1)N(C(=O)c1ccco1)CC2` (stereo not given), the Potency result in test [1], in test [2], in test [3], in test [4] and in test [5] was “inactive” throughout.
Consider `COC(=O)c1ccc(/C=C2\CCn3c2nc2cc(C(=O)O)ccc2c3=O)cc1`, for which the Potency entry in test [1], in test [2], in test [3], in test [4] and in test [5] was “inactive” throughout.
In the case of `CCCc1cc(C(=O)Nc2ccccc2C(=O)OC)no1`, the Potency result in test [1], in test [2], in test [3], in test [4] and in test [5] was “inactive” each time.
As to `CCOc1ccc2nc(NC(=O)CSc3nc(-c4ccccc4)c(C#N)c(=O)[nH]3)sc2c1`, the Potency in test [1] is 56.2 µM (active). For the same compound, the Potency result in test [2] and in test [4] was “inactive” in each case. Further, in test [3], the activation is 2.22% [at 17.1 µM, percent relative to cAMP agonist control]. For the same compound, in test [5], the activity change, negative = inhibition is -3.89% [at 30.8 µM].
As to `CC(C)CNc1cc(Cl)c(S(=O)(=O)NCC(C)C)cc1C(=O)O`, the Potency result in test [1], in test [2] and in test [4] was “inactive” in each case. For the same compound, in test [3], the activation is 1.7% [at 17.1 µM, percent relative to cAMP agonist control]. In test [5], the activity change, negative = inhibition was 8.12% [at 30.8 µM].
Turning to `Cc1cccc(-n2c(O)c(C=Nc3ccccc3O)c3ccccc3c2=O)n1`, the Potency result in test [1], in test [2], in test [3], in test [4] and in test [5] was “inactive” in each case.
On to `CCOc1ccc(NCc2nc3ccccc3n2CCOc2ccccc2)cc1`, for which the Potency entry in test [1], in test [2] and in test [4] was “inactive” in each case. In test [3], the activation was 16.9% [at 17.1 µM, percent relative to cAMP agonist control]. Moreover, in test [5], the activity change, negative = inhibition is 4.92% [at 30.8 µM].
For `O=C(/C=C/c1ccco1)Nc1ccc(Cl)c(-c2nc3cc(Cl)ccc3o2)c1`, in test [1], the Potency was 75.7 µM (active). Also, the Potency entry in test [2], in test [3], in test [4] and in test [5] was “inactive” throughout.
With `CCOC(=O)C(C)n1cnc2c(nnn2-c2cccc(Cl)c2)c1=O` (stereo not given), the Potency entry in test [1], in test [2] and in test [4] was “inactive” in each case. The activation in test [3] is 0% [at 17.1 µM, percent relative to cAMP agonist control]. In addition, in test [5], the activity change, negative = inhibition is -28.5% [at 30.8 µM].
In the case of `C[C@H]1CN([C@@H](C)CO)C(=O)c2cccc(NS(=O)(=O)c3ccc(Cl)cc3)c2O[C@@H]1CN(C)CC1CCCCC1`, the Potency result in test [1], in test [2] and in test [4] was “inactive” in each case. For the same compound, in test [3], the activation is 0% [at 17.1 µM, percent relative to cAMP agonist control]. Further, the activity change, negative = inhibition in test [5] is 0.127% [at 30.8 µM].
